HCV inh – qHTS Assay for Inhibitors of Hepatitis C Virus (HCV). Huh7.5.1 HCVcc-Cre infection, luciferase reporter, 44 h. Potency, µM (doses to about 41.8 µM), usual class: inhibitors. actives 3.4% (n = 340,000); active means well fitted inhibition curve with a large enough effect; inconclusive means small, poorly fitted or top-dose-only effect, or another doubt; inactive means no such curve, though single readings can be large or run the other way
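Compounds are dispensed onto cells plated 4 h earlier at 1,000 per well, with HCVcc-Cre virus (about 0.5 moi) added next. Following 44 h of culture, luminescent signal is measured for 15 sec after 15 min with substrate at room temperature.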
LASV entry inh – qHTS for Inhibitors of binding or entry into cells for Lassa Virus; actives 1.2% (n = 300,000); Lassa virus pseudotype entry inhibition, cell reporter; Potency, µM (top dose mostly 37.9 µM), most hits filed as inhibitors; calls by dose curve; tested in HEK293 cells; further: nearly all actives have a fitted effect of over 50% in size
Marburg entry inh – qHTS for inhibitors of binding or entry into cells for Marburg Virus; Potency, µM (highest dose often 37.8 µM), most hits filed as inhibitors; Marburg virus pseudotyped entry inhibition, cell reporter; actives 1.8% (n = 300,000); calls by dose curve; tested in HEK293 cells
FMDV inh – High Throughput Screening for Foot and Mouth Disease Virus Antivirals | actives 1.2% (n = 410,000) | Potency, µM (titrated, usually from 57.9 µM), hits mostly inhibitors | AID 1159524, 2015 | FMDV antiviral cell-based qHTS; calls by dose curve; tested in HEK293T cells; further: read-out not given here; nearly all actives have a fitted effect of over 45% in size
HCMV antiviral – qHTS Assay for inhibitors of the human cytomegalovirus (HCMV). HFF cells, HCMV-luciferase reporter, 72 h; hits give low values. activity change, negative = inhibition, % at 57.5 µM. actives 4.5% (n = 410,000). AID 1259415, 2018; in the data active means activity change below about -60%; inconclusive means no clear call, values can overlap the other calls; inactive means above about -39%
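Screen run at 2 compound doses on HFFs infected with reporter HCMV, MOI 1 PFU/cell. Luciferase activity from cell lysates at 72 h post infection gave inhibition relative to buffer-only and Salinomycin wells.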
Numbers stand for hits; - = inactive; ? = inconclusive; . = no result shown; + = active, no number; ! = not confirmed by another sample. The list is not random: actives were taken first. Their share in the collection is about 7.9%.

SMILES | HCV inh | LASV entry inh | Marburg entry inh | FMDV inh | HCMV antiviral
Cc1ccc(C(=O)Nc2c(C(=O)Nc3ccc(C)c(C)c3)sc3nc(C)cc(C)c23)cc1 | . | - | ? | - | -107
O=C(O)[C@H](Cc1c[nH]c2ccccc12)NS(=O)(=O)c1cccc2nsnc12 | . | . | - | . | .
CCOC(=O)C1CCCN(C(=O)c2ccc3c(c2)C(C)(C)CCC3(C)C)CC1 (stereo not drawn) | . | . | . | - | -
COC(=O)c1ccccc1S(=O)(=O)N1CCC(C(=O)OC(C)C(=O)N(C)Cc2ccccc2)CC1 (stereo not drawn) | - | ? | ? | ? | -
O=[N+]([O-])c1ccc(/C=N/NC(=S)Nc2ccc(Cl)cc2Cl)s1 | ? | . | . | - | -63.7
COc1cccc(NC(=O)Nc2ccc3nc(N4CCN(C)CC4)cc(C)c3c2)c1 | . | - | . | - | -101
C[C@H]1[C@@H](C(=O)N2CCCC2)CC(=NOCc2ccccc2)C(=NOCc2ccccc2)C[C@H]1c1ccccc1 | . | ? | - | . | .
Cn1cc(C(=O)C(F)(F)F)c2ccccc21 | - | - | - | - | -
COc1cc(C(=O)Nc2ccc3nc(N4CCN(C)CC4)cc(C)c3c2)cc(OC)c1OC | ? | . | . | - | -
Cc1ccccc1NC(=O)Cn1nc(-c2ccccc2)nc(Cc2ccccc2)c1=O | . | ? | . | - | -
Cn1ncc(Cl)c1C(=O)N1CCN(c2ccc(Cl)c(Cl)c2)CC1 | - | - | ? | 28.2µM | -
Cc1ccc2nc(SCc3nc4c(cnn4-c4ccccc4)c(=O)[nH]3)[nH]c2c1 | ? | ? | ? | 11µM | -83
COCCn1ccc2c(OCC(=O)NCc3ccccc3)cccc2c1=O | - | 1.58µM | - | - | -
Cc1ccc(/C=N/Nc2ccc(C(=O)O)cc2)s1 | - | 1.1µM | ? | 6.3µM | -73
CCOC(=O)C1=C(CSc2nc3c(cc2C#N)CN(C)CC3)OC(N)=C(C#N)C1c1ccc(Cl)cc1 (stereo not drawn) | 12.6µM | - | ? | - | -
Cc1ccc(NC(=O)c2ccc(NCCN)c([N+](=O)[O-])c2)cc1 | - | ? | - | - | -
COc1ccc(NC(=O)N(C)C[C@H]2Oc3c(NC(=O)Nc4ccc(C(F)(F)F)cc4)cccc3C(=O)N([C@H](C)CO)C[C@@H]2C)cc1 | 6.31µM | . | . | - | -
CCCCC#Cc1nc(NC)c2ncn([C@@H]3O[C@H](CO)[C@@H](O)[C@H]3O)c2n1 | . | ? | - | . | .
Cc1ccc(S(=O)(=O)c2nc(Nc3ccccc3)sc2Cl)cc1 | 11.2µM | - | ? | ? | -73.9
Nc1ncnc2c1cnn2C1CCCCC1 | - | - | - | - | -
CC1=Nc2cc(C(=O)NCCCOC(C)C)ccc2Sc2ccccc21 | - | ? | ? | - | +
COc1ccc(-c2nc(Cc3ccc(Cl)cc3)no2)cc1OC | ? | 4µM | - | - | -74
CC[C@@]1(C)Cc2c(sc3c2c(=O)n(C)c2nnc(SCc4ccccc4)n32)CO1 | . | . | - | . | .
CCN(CC)CCNC(=O)c1[nH]c2ccccc2c1Sc1ccc(Cl)cc1 | . | - | - | - | -
CC(C)Cn1c(N)c(C(=O)COC(=O)c2ccc(Br)cc2)c(=O)n(C)c1=O | ? | . | . | 32µM | -
SMILES | HCV inh | LASV entry inh | Marburg entry inh | FMDV inh | HCMV antiviral
O=S(=O)(NCc1ccc(F)cc1)c1ccc(N2CCCCS2(=O)=O)cc1 | . | - | . | - | -
CCC1CN(Cc2ccc(COC)o2)Cc2cc(OC)ccc2O1 (stereo not drawn) | . | . | . | - | .
COCCCN1CCN(C2Cc3ccccc3Sc3ccc(Cl)cc32)CC1 (stereo not drawn) | - | ? | ? | - | -
Cc1cccc(N2C(=O)NC(=O)/C(=C\C=C\c3ccco3)C2=O)c1 | ? | . | . | 7.08µM | -
CN(CCc1ccccc1)c1cc2c(c3c1ccn3C)C1CCC2O1 (stereo not drawn) | . | . | . | - | -
S=C(NCC1(c2ccccc2)CCCC1)Nc1ccccc1 | 10µM | . | . | - | -96.8
Cc1cc(C)nc(Sc2nc(Nc3ccccc3)nc(Sc3nc(C)cc(C)n3)n2)n1 | ? | - | ? | - | -72.4
Cn1c(-c2ccsc2)cc2c(Nc3ccc(Oc4ccccc4)cc3)nccc21 | . | . | . | . | -89
CS(=O)(=O)N1CCN(c2ccnc3cc(Cl)ccc23)CC1 | - | - | - | - | -

High-throughput results (PubChem)
